# The full list was thinned out, with hits kept by preference.
# Pf Dd2 inh – blocks in vitro growth of P. falciparum Dd2; P. falciparum Dd2 growth, SYBR Green, 72 h; Potency, µM (titrated, usually from 28.9 µM), actives largely listed as inhibitors; hit rate 4.3% among 120,000; active means well fitted inhibition curve with a large enough effect; further: nearly all actives have a fitted effect of over 65% in size
#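 Infected erythrocytes (Dd2, 0.3% parasitemia, 2.5% hematocrit final) are added to compound in RPMI-1640/Albumax II medium, grown 72 h at 37C in low oxygen, then lysed with saponin/Triton-X containing SYBR Green and read by fluorescence.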
# A number is an active result; 0 = inactive; [ ] = dose if it differs, or a comment.
SMILES,Pf Dd2 inh
COc1cc(C(=O)N2CCN(CCc3ccccn3)CC2)cc(OC)c1OC,2.8µM
CCOC(=O)c1c(NC(=O)c2cc(Cl)ccc2Cl)sc2c1CCCC2,0
CC(=O)Nc1cccc(-c2nnc(SCC(=O)c3cc([N+](=O)[O-])ccc3Cl)o2)c1,0
OC[C@@H](O)CNc1nccc(C2(c3ccccc3Cl)CCNCC2)n1,0
COc1cc(F)ccc1-c1nccc2c(=O)cc(-c3cccnc3)oc12,0
Cc1ccc(NC(=O)c2cc3c(-c4ccccc4)nn(-c4ccccc4)c3s2)cc1,2.82µM
COC(=O)c1cccc(C(=O)N2CCC(Cc3nc(-c4ccc(F)cc4)no3)CC2)c1,10µM
CC(C)(C)CC(=O)N1C[C@@H](CO)[C@H](c2nc(-c3ccncc3)no2)C1,0
Cc1noc(C)c1-c1cnc(Nc2ccc(CN3CCN(C)CC3)cc2)c2c1CCO2,5.6µM
Cc1ccc2ncc(S(=O)(=O)c3ccccc3)c(N3CCCCC3C)c2c1 (configuration not stated),10µM
Cc1ccc(C(=O)Nc2ccc(S(=O)(=O)N(Cc3ccccc3)c3ccccc3)cc2)cc1,0
COc1ccc(CC2CCN(C(=O)c3c(C)noc3-c3ccc4c(c3)OCO4)CC2)cc1,7.94µM
CCOC(=O)c1c(C)oc2nc(C)nc(NCC3CCN(Cc4ccc(Cl)cc4)CC3)c12,13µM
C=CCNC(=O)c1cnn2ncccc12,0
COC(=O)[C@@H]1Cc2ncn(C)c2CN1S(=O)(=O)c1cccc(C(F)(F)F)c1,0
COc1ccc(CNC(=O)[C@@H]2Cc3nc[nH]c3CN2Cc2ccc(Cl)cc2)cc1,13µM
COc1ccccc1CN1CC(c2noc(CC3CCCC3)n2)CC1=O (configuration not stated),0
CCOc1ccccc1C1NC(=O)N(CC(=O)N2CCN(c3ccc(F)cc3)CC2)C2=C1C(=O)OC2 (configuration not stated),0
COc1ccc2nc(CO[C@H]3CN(Cc4cn(C)c5ccccc45)C[C@H]3F)[nH]c2c1,0
O=C1CC2(CCN(C(=O)c3ccccc3F)CC2)Oc2cc(Cl)ccc21,0
c1ccc(CNc2nc3ccccc3c3nc(-c4ccccc4)nn23)cc1,8.9µM
O=C(CCN1CCCCO1)N1CCc2onc(-c3ccc(F)c(F)c3)c2C1,0
CNCC(=O)N1CCCC(N2CCN(c3ccc(OC)cc3)CC2)C1 (configuration not stated),0
COc1ccc2nc(C[C@@H]3C[C@@H](C(C)C)[C@H](CNC(=O)CCCC(=O)O)C=C3C)[nH]c2c1,0
O=C(c1ccc2ccccc2n1)N1CCC2(CC1)CC(Cc1cccc(F)c1)CCO2 (configuration not stated),0
SMILES,Pf Dd2 inh
CO[C@H]1C(=O)N(C(C)C)[C@H]1C1CCN(Cc2cccc(C#N)c2)CC1,10µM
COCCn1ccc2c(C(=O)Nc3ccc4c(c3)C(=O)N3CCC[C@H]3C(=O)N4)cccc21,0
CCOCCn1c(=O)n(Cc2cc(OC)ccn2)c2cc(C(=O)O)cnc21,0
CN1CCC2(CC1)CN(C(=O)CCc1ccccc1)Cc1ccccc1O2,1µM
Cc1ccc(CN2C(=O)COC[C@H]2C(=O)Nc2cccc(C(C)C)c2)cc1,0
COc1cc(F)ccc1-c1cc(-c2cn[nH]c2)c2cncn2c1,0
Cc1ncsc1CN1C(=O)CO[C@H](c2ccc(NC(=O)c3cccnc3)cc2)[C@H]1CO,0
CCc1ccccc1NC(=O)c1cc(-c2ccc(Cl)s2)nc2ccccc12,0
O=C(Nc1nccs1)c1ccc2c(c1)OCCN(c1cccc(OC(F)(F)F)c1)C2,0
O=C(NCc1ccc2c(c1)CCN2C(=O)c1ccccc1)c1ccc(Br)o1,0
Cc1ccccc1CCC1CCCN(S(C)(=O)=O)C1 (configuration not stated),0
COc1cc(Cl)ccc1C(=O)N1CCC(OC2CCN(C)CC2)CC1,0
Clc1ccccc1C1(c2ccnc(NC3CCC3)n2)CCNCC1,7.1µM
Fc1ccc(-c2ccc3ncc(Nc4ncccn4)n3n2)cc1,0
Fc1ccc(-c2ccc3ncc(Nc4ccc(Cl)cn4)n3n2)cc1,0
Cc1cccc(Nc2ncncc2-c2nc(-c3ccccc3)no2)c1C,0
O=C(O)C[C@@H]1CCN(C(=O)c2ccco2)C[C@@H]1CCN1CCN(c2cccc(C(F)(F)F)c2)CC1,0
COc1ccc(O)cc1CN1CCC2(CCNCC2)C1,0
COC[C@@H]1CN(C(=O)c2occc2C)C[C@H]1c1nc(C2CC2)no1,0
CC(C)(C)C1CCc2c(sc(NC(=O)c3ccncc3)c2C(=O)Nc2ccccc2Cl)C1 (configuration not stated),0
CC(C)(C)CCN1CCC(F)(c2nc(-c3ccccc3)no2)CC1,0
O=C(Nc1cccc(Cl)c1)N1CCC2(CC1)SCC(=O)N2Cc1ccco1,0
COC(=O)c1scc(-c2ccc(C)cc2)c1S(=O)(=O)Nc1ccc(N(C)C)cc1,0
Cc1nc2c(c(-c3ccc(O)cc3)n1)CN(Cc1cccnc1)CCC2,0
CC(C)n1c(C2CCN(C(=O)CN3CCCCCC3)CC2)nn(C)c1=O,0
SMILES,Pf Dd2 inh
Cc1ccc(NC(=O)Cn2c(-c3cccc(Cl)c3)nc(C)c(CCO)c2=O)cc1,0
CCCN(CC1CCOC1)C(=O)Nc1ccc(F)cc1 (configuration not stated),0[5.79 µM]
COc1ccc(C2(C(=O)NCC3Cn4cccc4C(=O)N3C)CC2)cc1 (configuration not stated),0
O=c1[nH]c(C2CCCN(Cc3cccc4ccccc34)C2)nn1-c1ccc(Cl)cc1 (configuration not stated),0
O=C(NCc1ccccc1)c1ccccc1OC1CN(Cc2ccc(F)c(F)c2)C1,0
CC1=C[C@@H](CN(C)Cc2cccnc2)[C@H](C(C)C)C[C@H]1Cc1nnc(-c2ccc([N+](=O)[O-])cc2)o1,4.47µM
Cc1ccc(-c2cccc(C=O)c2)c(C)c1,0
O=C(c1ccc(Br)o1)N1c2ccccc2CC1c1nnc(C2CCOCC2)o1 (configuration not stated),0
NC(=O)[C@@H](Cc1ccccc1)NC(=O)[C@@H]1C[C@@H](NC(=O)c2cnccn2)CCN1C(=O)CSCC(=O)O,0
COc1ccccc1N1CCN(C(=O)c2cnn(C(C)(C)C)c2C2CCN(C(=O)OC(C)(C)C)CC2)CC1,6.3µM
COc1cccc(-c2[nH]ncc2CN)c1,0
CC(C)(C)c1ccnc(N[C@H]2CO[C@H]3[C@@H]2OC[C@@H]3NC(=O)CCCC(=O)O)n1,0
CN1C[C@@H](NC(=O)c2ccco2)C[C@H]1c1nc(-c2ccc(F)cc2)no1,0
Cc1ccccc1Cn1c2ccccc2c2cnn(CC(=O)NCc3ccccn3)c(=O)c21,0
Cc1noc(-c2ccccc2OC2CCNC2)n1 (configuration not stated),0
CNC(=O)[C@@H]1C[C@H](Oc2ccccc2)CN1S(=O)(=O)c1cccnc1,0
COc1ccc(C2C=C(c3ccccc3)Nc3nc(NC(=O)/C=C/c4ccccc4Cl)nn32)cc1 (configuration not stated),7.1µM
CCOc1ccccc1NC(=O)N1CCCCCCNC(=O)CC1c1ccccc1 (configuration not stated),0

# High-throughput results: PubChem BioAssay, National Center for Advancing Translational Sciences (NCATS)
